Measured values published in PubChem BioAssay.
For some of these results: Potency and affinity values are given separately. Activity calls are given as the source filed them.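 The calls were made as follows, unless noted: active = earlier screen potentiator hit that boosts the TRPC4 ion channel at some dose, with a dose response; inactive = no potentiation, no dose response, or not a prior hit.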

Columns and labels:
[1] = tested on: TRPC4 beta (transient receptor potential cation channel C4), mouse; assay: activators of mouse TRPC4 channel, confirmation, cell-based, Fluo4 calcium, HEK293 TRPC4beta/mu-opioid, duplicates, 10 µM (AID 2426;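 active = fluorescence ratio normalized to control raised more than 50% in primary screen plus both repeat runs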); conditions: Fluo4 calcium fluorescence, at 10 µM; hits give high values
[2] = tested on: transient receptor potential cation channel C4 beta (TRPC4), mouse; assay: activators of mouse TRPC4 channel, confirmation, cell-based, second round, Fluo4, HEK293 TRPC4beta/mu-opioid, 1 µM (AID 2461;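 active = primary screen active and over 50% activation in each of two duplicate runs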); conditions: Fluo4 calcium fluorescence, at 1 µM; hits give high values
[3] = tested on: TRPC4 (transient receptor potential cation channel C4 beta), mouse; assay: positive allosteric modulators of mouse TRPC4, confirmation, cell-based, second round, Fluo-4, HEK293 TRPC4beta/mu-opioid, 1 µM (AID 2554;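 active = primary screen hit whose fluorescence ratio, in both repeats, exceeds the weak agonist control mean by 3 SD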); conditions: DAMGO EC20, Fluo-4 calcium flux, at 1 µM; hits give high values
[4] = tested on: TRPC4 beta (transient receptor potential cation channel C4), mouse; assay: positive allosteric modulators of mouse TRPC4, confirmation, cell-based, Fluo-4, HEK293 TRPC4beta/mu-opioid (AID 2555;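 active = primary screen hit whose calcium fluorescence ratio, in both repeats, exceeds the weak agonist control mean by 3 SD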); conditions: DAMGO EC20, Fluo-4 calcium flux, at 10 µM; hits give high values
[5] = target: Short transient receptor potential channel 4 (Mus musculus) (UniProt Q9QUQ5); assay: inhibitors of mouse TRPC4 channel, confirmation, cell-based, Fluo4, HEK293 TRPC4beta/mu-opioid (AID 2636;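 active = calcium signal cut by more than 3 SD below the full-agonist control yet still positive, in both repeats and the earlier primary screen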); conditions: DAMGO, Fluo4 calcium flux, at 10 µM; hits give high values
Chain of Short transient receptor potential channel 4 (Mus musculus) (Q9QUQ5 whole entry, looked up): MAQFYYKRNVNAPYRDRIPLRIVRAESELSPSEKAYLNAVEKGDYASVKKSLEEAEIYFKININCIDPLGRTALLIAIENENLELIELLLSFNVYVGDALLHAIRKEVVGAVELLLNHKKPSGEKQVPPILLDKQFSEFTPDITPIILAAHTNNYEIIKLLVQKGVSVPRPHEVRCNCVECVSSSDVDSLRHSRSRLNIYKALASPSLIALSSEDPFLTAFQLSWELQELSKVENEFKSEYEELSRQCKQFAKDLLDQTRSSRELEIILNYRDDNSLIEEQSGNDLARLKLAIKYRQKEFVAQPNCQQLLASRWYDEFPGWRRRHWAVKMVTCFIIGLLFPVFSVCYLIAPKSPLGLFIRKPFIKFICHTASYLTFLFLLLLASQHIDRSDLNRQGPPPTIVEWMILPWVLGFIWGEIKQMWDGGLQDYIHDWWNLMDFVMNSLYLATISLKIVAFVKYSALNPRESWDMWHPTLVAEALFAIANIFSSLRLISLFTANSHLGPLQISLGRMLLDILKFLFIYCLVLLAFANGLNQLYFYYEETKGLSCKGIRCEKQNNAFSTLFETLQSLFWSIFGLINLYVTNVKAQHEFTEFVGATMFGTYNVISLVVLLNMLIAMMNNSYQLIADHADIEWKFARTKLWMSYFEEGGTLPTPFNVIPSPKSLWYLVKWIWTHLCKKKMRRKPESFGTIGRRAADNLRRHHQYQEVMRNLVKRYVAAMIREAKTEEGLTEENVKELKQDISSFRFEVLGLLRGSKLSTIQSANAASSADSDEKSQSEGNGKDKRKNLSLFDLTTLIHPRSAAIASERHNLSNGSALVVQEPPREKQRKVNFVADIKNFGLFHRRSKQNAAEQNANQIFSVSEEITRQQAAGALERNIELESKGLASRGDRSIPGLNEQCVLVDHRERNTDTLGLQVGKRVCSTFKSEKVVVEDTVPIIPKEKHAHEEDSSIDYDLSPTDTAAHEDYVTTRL

[6] = target: Short transient receptor potential channel 4 (Mus musculus) (UniProt Q9QUQ5); assay: inhibitors of mouse TRPC4 channel, confirmation, cell-based, second round, Fluo4, HEK293 TRPC4beta/mu-opioid, 1 µM (AID 2637;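 active = calcium signal ratio cut to more than 3 SD under the fully stimulated control mean yet still positive, in both repeats and the primary screen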;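 as to inhibition: percent of integrated ratio relative to wells lacking test compound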); conditions: Fluo4 calcium flux, DAMGO, at 1 µM; hits give high values
[7] = target: Short transient receptor potential channel 4 (Mus musculus) (UniProt Q9QUQ5); assay: mouse TRPC4 channel activators, dose response, cell-based, HEK293 TRPC4/mu-opioid, Fluo-4 calcium (AID 434937;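 active = primary screen activator hit with a dose response curve and TRPC4 channel activation at any tested dose; inactive = no activation, no dose response, or not a primary hit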)
[8] = target: Short transient receptor potential channel 4 (Mus musculus) (UniProt Q9QUQ5); assay: TRPC4 positive allosteric modulators, dose response, cell-based, HEK293 TRPC4/mu-opioid, Fluo-4 calcium, EC20 DAMGO (AID 434941);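 also: calcium entry triggered by an EC20 dose of DAMGO at the co-expressed mu-opioid receptor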
[9] = target: Short transient receptor potential channel 6 (Mus musculus) (UniProt Q61143); assay: inhibition of mouse TRPC6 channel, confirmation, selectivity assay for TRPC4 inhibitor project, cell-based, HEK293, membrane potential dye, duplicate (AID 434948;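 active = active in primary screen and both duplicates, each dropping signal beyond three positive-control SD with fluorescence still positive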); conditions: HEK293 TRPC6, membrane potential dye fluorescence, at 10 µM, stimulated with maximal-effect acetylcholine; hits give high values
Chain of Short transient receptor potential channel 6 (Mus musculus) (Q61143 whole entry, looked up): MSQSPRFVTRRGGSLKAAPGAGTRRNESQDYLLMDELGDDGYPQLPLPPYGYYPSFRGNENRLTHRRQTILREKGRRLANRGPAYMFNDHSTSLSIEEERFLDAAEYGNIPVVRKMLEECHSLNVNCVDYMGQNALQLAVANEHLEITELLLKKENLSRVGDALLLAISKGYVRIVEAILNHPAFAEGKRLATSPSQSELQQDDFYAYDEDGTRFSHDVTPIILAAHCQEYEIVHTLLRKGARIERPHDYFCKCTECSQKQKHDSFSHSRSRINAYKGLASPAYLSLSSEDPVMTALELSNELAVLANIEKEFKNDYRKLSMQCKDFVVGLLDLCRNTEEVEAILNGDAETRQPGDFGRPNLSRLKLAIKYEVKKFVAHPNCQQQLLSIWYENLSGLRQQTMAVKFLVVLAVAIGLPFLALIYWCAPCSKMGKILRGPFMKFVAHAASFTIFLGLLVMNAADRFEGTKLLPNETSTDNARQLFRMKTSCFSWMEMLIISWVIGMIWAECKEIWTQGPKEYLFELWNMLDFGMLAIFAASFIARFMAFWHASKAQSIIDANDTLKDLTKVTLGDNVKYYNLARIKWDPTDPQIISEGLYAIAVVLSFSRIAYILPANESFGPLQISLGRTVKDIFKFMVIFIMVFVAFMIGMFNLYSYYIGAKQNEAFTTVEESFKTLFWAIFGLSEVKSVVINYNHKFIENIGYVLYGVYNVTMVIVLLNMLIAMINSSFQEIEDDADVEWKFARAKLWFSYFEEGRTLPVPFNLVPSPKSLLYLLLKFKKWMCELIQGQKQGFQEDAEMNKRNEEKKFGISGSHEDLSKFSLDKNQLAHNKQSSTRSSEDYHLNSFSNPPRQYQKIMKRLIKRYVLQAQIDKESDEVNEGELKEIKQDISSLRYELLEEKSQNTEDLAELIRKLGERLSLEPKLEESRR

[10] = target: Short transient receptor potential channel 6 (Mus musculus) (UniProt Q61143); assay: activation of mouse TRPC6 channel, confirmation, selectivity assay for TRPC4 activator project, cell-based, HEK293, membrane potential dye, duplicate (AID 434950;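 active = membrane potential signal rise above negative control mean plus 3 SD in both duplicates, also active in the earlier TRPC4 screen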); conditions: HEK293 TRPC6, membrane potential fluorescence, at 10 µM; hits give high values
[11] = target: Short transient receptor potential channel 6 (Mus musculus) (UniProt Q61143); assay: TRPC6 potentiation by TRPC4 potentiator hits, confirmation, selectivity assay for TRPC4 potentiator project, HEK293 cells, membrane potential dye, duplicate (AID 434952;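 active = compound raising the membrane signal above positive-control mean plus 3 SD in both repeats, and a primary screen hit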); conditions: HEK293 TRPC6, membrane potential dye fluorescence, at 10 µM, maximal acetylcholine added after compound; hits give high values
[12] = target: Short transient receptor potential channel 4 (Mus musculus) (UniProt Q9QUQ5); assay: calcium flux activators in TRPC4/5HT1a cells, counter-screen for TRPC4 activator project, cell-based, second counter screen, HEK293 TRPC4/5HT1a, Fluo-4 (AID 434977;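 active = calcium signal rise above buffer-control mean plus 5 SD in both duplicates, and also a hit in the primary screen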); conditions: Fluo-4 calcium flux, at 10 µM; hits give high values
[13] = calcium flux inhibitors in TRPC4/5HT1a cells, confirmation, counter-screen for TRPC4 inhibitor project, cell-based, second counter screen, HEK293 TRPC4/5HT1a, Fluo-4 (AID 434978;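 active = primary screen active whose calcium signal fell more than 3 SD beyond the full-serotonin control mean in both duplicate plates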); conditions: Fluo-4 calcium flux, at 10 µM, serotonin added to trigger calcium flux; hits give high values
[14] = tested on: TRPC4 (mouse), co-expressed with 5HT1a in HEK293; assay: calcium flux potentiators in TRPC4/5HT1a cells, confirmation, counter-screen for TRPC4 potentiator project, cell-based, second counter screen, HEK293 TRPC4/5HT1a, Fluo-4 (AID 434979;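 active = signal rise over 3 SD above mean of control wells given weak agonist, in both repeats and first screen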); conditions: Fluo-4 calcium flux, at 10 µM, serotonin added at its EC20 dose; hits give high values
[15] = calcium flux activation in mu-opioid HEK293 cells, confirmation, counter-screen for TRPC4 activator project, cell-based, HEK293 mu-opioid receptor line (AID 449723;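 active = hit in primary screen, with calcium signal over 5 SD above buffer well mean in both duplicates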;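 also: counter screen cells carry the mu-opioid receptor alone and lack TRPC4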); conditions: Fluo-4 calcium fluorescence, at 10 µM; hits give high values
[16] = calcium flux enhancement in mu-opioid HEK293 cells, confirmation, counter-screen for TRPC4 allosteric potentiator project, cell-based, HEK293 mu-opioid receptor line (AID 449724;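 active = calcium signal rise more than 3 SD above the low-dose agonist control mean, in both duplicate plates and the primary screen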); conditions: Fluo-4 calcium flux, at 10 µM, compound added before EC20 DAMGO stimulus; hits give high values

Measured: inhibition

CCOc1cc(CNCCCN2CCOCC2)cc(Br)c1OCc1ccccc1Cl
active: [5] 77%
inactive: all other assays above

COc1ccc(Cl)cc1N/C(N)=N/c1nc(C)cc(C)n1
active: [5] 94% | [6] 53% | [9] 58% | [13] 15.3%
inactive: all other assays above

COc1ccc(Nc2c3c(nc4ccccc24)CCC3)cc1
active: [5] 98% | [13] 22.1%
inactive: all other assays above

Cc1cc(CN2CCCC(C(=O)Nc3ccc(-c4nc5ccccc5[nH]4)cc3)C2)n[nH]1 (configuration not stated)
active: [5] 77% | [6] 61% | [13] 37.2%
inactive: all other assays above

O=C(Cc1ccccc1)Nc1ccccc1Sc1ccccc1
active: [5] 86% | [13] 40.9%
inactive: all other assays above

COc1cccc2cc(C(N)=O)/c(=N\NC(=O)c3ccccc3)oc12
active: [5] 73% | [6] 44% | [13] 40.1%
inactive: all other assays above

CC(=O)N1CCN(c2ccccc2NC(=O)c2ccc3ccccc3c2)CC1
active: [5] 85% | [6] 74% | [13] 36.5%
inactive: all other assays above
